A selection: hits, their analogues and other compounds. The true share with any hit is near 10%.
hNpr1 antagonist: human Npr1 receptor antagonism | AID 1347048 | Potency, µM (titrated, usually from 46.3 µM), for the others: at the highest dose activity change, negative = inhibition, most hits filed as inhibitors | 76,000 tested, 1.6% active | HEK293 hNpr1 GloSensor cGMP, ANP-stimulated luminescence; calls by dose curve; further: on the % scale 0 is the no-effect control and ±100 the full control effect; nearly all actives have a fitted effect of over 60% in size
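Compound pre-incubated 30 min at room temperature on GloSensor-loaded HEK293 cells stably carrying hNpr1 and the pGS-40F cGMP biosensor. Stimulation uses hNppA at 0.1 nM final; luminescence is taken at baseline and 20 min post-agonist.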
GPT2 inh: GPT2 alanine aminotransferase inhibition; Recombinant GPT2, coupled pyruvate oxidase/HRP Amplex Red fluorescence; Potency, µM (series often up to 57.7 µM), inactives show top-dose activity change, negative = inhibition, actives largely listed as inhibitors; 100,000 tested, 0.25% active; AID 1671188; further: on the % scale 0 is the no-effect control and ±100 the full control effect; nearly all actives have a fitted effect of over 60% in size
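Inhibition is scored from Amplex Red fluorescence generated when pyruvate oxidase and HRP act on pyruvate released by GPT2. Reactions contain 10ng/uL enzyme, 250uM a-KG and 2mM L-alanine and run 30 min at room temperature.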
NIH3T3 tox: kills NIH 3T3 cells | 94,000 tested, 4.3% active | AID 1345082 | NIH 3T3 viability, CellTiter-Glo ATP luminescence, 48-72 h | Potency, µM (titrated, usually from 96.7 µM), without a hit: at the top dose activity change, negative = cytotoxicity, most hits filed as inhibitors; further: on the % scale 0 is the no-effect control and ±100 the full control effect; nearly all actives have a fitted effect of over 55% in size
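Cytotoxicity was measured by CellTiter-Glo ATP luminescence after 48 or 72 h compound exposure at 37 °C. Mouse NIH 3T3 fibroblasts were seeded at 400 cells/well and dosed by 23 nL pin transfer.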
Luciferase inh: Photinus pyralis luciferase inhibition | 76,000 tested, 2.5% active | Potency, µM (titrated, usually from 115 µM), most hits filed as inhibitors | purified P. pyralis luciferase, luminescence, biochemical | P08659; further: on the % scale 0 is the no-effect control and ±100 the full control effect; nearly all actives have a fitted effect of over 65% in size
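Biochemical qHTS: compound (6-point titration) added to 10uM D-luciferin plus 10uM ATP in Tris acetate pH 7.5 buffer with Mg, Tween-20 and BSA, then purified enzyme at 10nM; light output imaged.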
HEK cytotox: cytotoxic compounds in HEK 293 cells | 94,000 tested, 6.6% active | Potency, µM (titrated, usually from 115 µM), for the others: at the highest dose activity change, negative = cytotoxicity, actives largely listed as inhibitors | HEK 293 viability, ATP luminescence (CellTiter-Glo), 48-72 h; further: on the % scale 0 is the no-effect control and ±100 the full control effect; nearly all actives have a fitted effect of over 60% in size
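HEK 293 seeded at 250 cells/well receive compound via pintool. After 48 or 72 hr at 37 degree Celsius, 5% CO2 and 95% humidity, CellTiter-Glo is dispensed and luminescence read following 10 min at room temperature.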
NPR1 antag cnf: confirmation of human Npr1 natriuretic peptide receptor antagonists; shares compounds with hNpr1 antagonist; HEK293 hNpr1 cGMP GloSensor luminescence, ANP-stimulated; Potency, µM (series often up to 57.6 µM), for the others: at the highest dose activity change, negative = inhibition, usual class: inhibitors; 1,400 tested, 76% active; calls by dose curve; further: nearly all actives have a fitted effect of over 70% in size
Npr2 selectivity: selectivity test of Npr1 antagonists against human Npr2; Potency, µM (highest dose often 57.6 µM), for the others: at the highest dose activity change, negative = inhibition, most hits filed as inhibitors; shares compounds with hNpr1 antagonist; 1,400 tested, 67% active; HEK293 hNpr2 GloSensor cGMP luminescence, CNP-stimulated; calls by dose curve; further: nearly all actives have a fitted effect of over 70% in size
Target sequence (P20594 whole entry, looked up): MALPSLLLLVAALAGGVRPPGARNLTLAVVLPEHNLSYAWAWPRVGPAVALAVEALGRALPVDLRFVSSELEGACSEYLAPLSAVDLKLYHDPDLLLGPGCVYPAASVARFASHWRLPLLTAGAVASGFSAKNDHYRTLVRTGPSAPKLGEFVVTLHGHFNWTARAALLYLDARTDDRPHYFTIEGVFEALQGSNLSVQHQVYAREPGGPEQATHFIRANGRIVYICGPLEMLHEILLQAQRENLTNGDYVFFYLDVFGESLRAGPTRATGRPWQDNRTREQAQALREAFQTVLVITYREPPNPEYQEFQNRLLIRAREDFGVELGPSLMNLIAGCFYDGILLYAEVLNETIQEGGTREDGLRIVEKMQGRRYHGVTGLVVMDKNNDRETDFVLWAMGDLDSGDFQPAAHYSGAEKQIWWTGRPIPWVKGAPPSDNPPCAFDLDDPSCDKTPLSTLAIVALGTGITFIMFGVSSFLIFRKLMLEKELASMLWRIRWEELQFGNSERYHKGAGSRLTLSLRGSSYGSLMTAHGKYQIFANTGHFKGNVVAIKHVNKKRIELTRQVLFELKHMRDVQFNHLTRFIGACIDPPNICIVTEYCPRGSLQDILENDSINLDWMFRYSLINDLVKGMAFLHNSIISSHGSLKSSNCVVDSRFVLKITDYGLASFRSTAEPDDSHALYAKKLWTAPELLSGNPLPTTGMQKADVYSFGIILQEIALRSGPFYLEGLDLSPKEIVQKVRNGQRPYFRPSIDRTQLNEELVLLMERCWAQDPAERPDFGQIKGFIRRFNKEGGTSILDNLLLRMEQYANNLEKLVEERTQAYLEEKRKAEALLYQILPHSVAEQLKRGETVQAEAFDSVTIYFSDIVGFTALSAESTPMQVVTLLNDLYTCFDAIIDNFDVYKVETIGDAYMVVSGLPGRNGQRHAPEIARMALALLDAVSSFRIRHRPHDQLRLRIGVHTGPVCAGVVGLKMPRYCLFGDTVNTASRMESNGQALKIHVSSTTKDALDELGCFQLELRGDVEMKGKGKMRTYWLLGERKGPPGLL
FLuc counter: counter-screen for Npr1 antagonists: firefly luciferase inhibitors | shares compounds with hNpr1 antagonist | Potency, µM (doses to about 57.6 µM), for inactives: at the highest dose activity change, negative = inhibition, hits mostly inhibitors | purified FLuc enzyme, luminescence, Km substrate | 1,400 tested, 0.7% active; further: 0% is about no effect
GloSensor cGMP: reduces cGMP signal in GloSensor control cells; HEK293 GloSensor cGMP, SNP-stimulated, luminescence; 1,400 tested, 69% active; AID 1347051; Potency, µM (highest dose often 57.6 µM), inactives show top-dose activity change, negative = inhibition, actives largely listed as inhibitors; shares compounds with hNpr1 antagonist; calls by dose curve; further: on the % scale 0 is the no-effect control and ±100 the full control effect; nearly all actives have a fitted effect of over 70% in size
The depositor's hits bear a star; i = inactive; ? = inconclusive; nt = no result given; [ ] = dose if it differs, or a comment. Unless noted, the call rests on the fitted dose curve; in most records, active means well fitted curve in the direction sought with a large enough effect; inconclusive means small, poorly fitted or top-dose-only effect, or another doubt; inactive means no such curve, though single readings can be large; an effect the other way counts as inactive or inconclusive. Potency means the concentration at half of the fitted maximal effect.

SMILES | hNpr1 antagonist | GPT2 inh | NIH3T3 tox | Luciferase inh | HEK cytotox | NPR1 antag cnf | Npr2 selectivity | FLuc counter | GloSensor cGMP
O=C(NCc1cccnc1)c1nc(-c2ccc(F)cc2)c2ccccn12 | -3% | i | ? | i | ? | nt | nt | nt | nt
CS(=O)(=O)N1CC2(CCCN2Cc2cccc(C(N)=O)c2)Cc2ccccc21 (stereo unspecified) | 1% | -21% | -23% | i | -24% | nt | nt | nt | nt
Cc1nn2c(c1-c1ccccc1Oc1ccccc1)N(Cc1cccc(C#N)c1)CCC2 | 3.2µM* | 2%[88.5 µM] | 8.9µM* | i | 8.9µM* | 2.2µM* | 4.4µM* | -3%[86.2 µM] | 1.8µM*
COc1ccc(C(=O)N2CCC(n3cc(-c4nc(-c5ccccc5)no4)nn3)CC2)cc1 | ? | i | ? | i | ? | 22µM* | 24µM* | -16% | 22µM*
O=C(CCc1ccccc1)N1CCC(n2cc(-c3nc(-c4ccccc4)no3)nn2)C1 (stereo unspecified) | 0% | i | -28% | i | ? | nt | nt | nt | nt
COc1ccc(CN2CCN3C(=O)N(Cc4ccc(OC)cc4)C[C@H]3C2)cc1 | 14µM* | -4%[88.5 µM] | ? | i | ? | 13µM* | 18µM* | -15%[86.2 µM] | 14µM*
COc1ccc(-c2noc(CC3CCN(C(=O)c4ccc(C)nc4)CC3)n2)cc1 | 7.1µM* | 4% | ? | i | ? | 5.4µM* | 6.9µM* | -1% | 5.4µM*
COc1ccc(C(=O)N2CCN(Cc3ccccc3-c3ccccc3F)CC2)cc1 | nt | -17% | ? | nt | ? | nt | nt | nt | nt
O=C(c1ccc(F)cc1F)N1CCC2(CC1)N=C(c1ccc(Cl)cc1)NO2 | 14µM* | 3% | ? | i | ? | 24µM* | 24µM* | -4% | 22µM*
Cc1ccc(S(=O)(=O)N2CCc3c(C(=O)NCC(C)C)cccc32)cc1 | ? | i | ? | i | ? | ? | ? | 0% | ?
O=C(c1cccnc1)N1CC(Oc2ccccc2-c2nc(-c3cnccn3)no2)C1 | nt | -2% | -13% | nt | ? | nt | nt | nt | nt
COC(=O)N1CCC(C(=O)N2CCC(c3nc4ncccc4[nH]3)CC2)CC1 | nt | i | i | nt | i | nt | nt | nt | nt
O=C(NCc1ccccc1)c1ccccc1OC1CN(Cc2ccsc2)C1 | -28% | i | 28µM* | i | ? | ? | -29% | 4% | -3%
CC1=NS(=O)(=O)N(C)C=C1C(=O)OCc1nc(-c2ccccc2F)no1 | ? | i | -14% | i | -4% | ? | ? | -2% | ?
c1ccc(-c2ccc3ncc(Nc4ccccn4)n3n2)cc1 | -23%[70.6 µM] | -8%[88.5 µM] | ? | i | ? | nt | nt | nt | nt
COc1ccc(Cl)cc1-c1ccc2c(n1)CN(CCOc1ccccc1)C(=O)CO2 | 22µM* | -3%[88.5 µM] | ? | i | 100µM* | 35µM* | 35µM* | 1%[86.2 µM] | 31µM*
COc1ccc(C(=O)Nc2ccc(-c3noc([C@@H]4CCCN4Cc4c[nH]c5ccccc45)n3)cn2)cc1 | 10µM* | 2% | ? | i | ? | 11µM* | 19µM* | -5% | 11µM*
CN1CCN(C(=O)[C@@H]2[C@@H](CC(=O)O)c3cccnc3C(=O)N2Cc2ccccc2)CC1 | nt | -15%[27.3 µM] | -16%[46.1 µM] | nt | ? | nt | nt | nt | nt
CNC(=O)c1cc(C)nc2onc(C3CCN([S+](=O)([O-])c4c(C)noc4C)CC3)c12 | nt | nt | -13% | nt | i | nt | nt | nt | nt
O=C(Cc1c[nH]c2ncc(-c3ccccc3Oc3ccccc3)cc12)N1CCOCC1 | 14µM* | ? | ? | i | 50µM* | 13µM* | 22µM* | -2%[86.2 µM] | 13µM*
Cc1nn2c(c1-c1ccccc1[S+](C)(=O)[O-])N(Cc1ccc(C(=O)O)s1)CCC2 | 3.2µM* | -10%[88.5 µM] | 13µM* | i | ? | 9.9µM* | 28µM* | 3%[86.2 µM] | 5µM*
O=C(NC1CCN(Cc2ccccc2)CC1)c1cc2n(n1)CC(c1ccc(Cl)cc1)OC2 (stereo unspecified) | 10µM* | -7% | ? | i | ? | 19µM* | 17µM* | 4% | 12µM*
N#Cc1cccnc1N1CCC(NC(=O)c2ccc3nccn3c2)CC1 | 11µM* | -4% | -63% | i | ? | 22µM* | 24µM* | 2% | 19µM*
CCOc1ccc(CN2CCCCC23Cc2ccccc2CNC3=O)cc1 (stereo unspecified) | nt | -2% | -23% | nt | ? | nt | nt | nt | nt
Cc1nn2c(c1-c1cccnc1N1CCOCC1)N(CC1CCOCC1)CCC2 | ? | -4%[88.5 µM] | 35µM* | i | ? | ? | ? | 5%[86.2 µM] | ?
O=C(c1cc(F)ccc1F)N1CCC(Cc2nc(-c3ccc(F)cc3)no2)CC1 | 3.2µM* | i | ? | i | ? | 3.1µM* | 4.8µM* | 4% | 3.1µM*
CN1C(=O)CCCCC1C(=O)NCCc1c[nH]c2ccccc12 (stereo unspecified) | -3% | 4% | -4% | i | -13% | nt | nt | nt | nt
CN(C)CCNC(=O)c1nc2nc(-c3ccccc3)c(-c3ccc(O)c(F)c3)cc2n1C | 22µM* | 0%[88.5 µM] | 45µM* | i | 71µM* | 35µM* | 20µM* | 2%[86.2 µM] | -8%[86.2 µM]
FC(F)(F)C1CN(c2ccnc3ccc(Cl)cc23)CCO1 (stereo unspecified) | 11µM* | -3% | ? | i | 40µM* | 22µM* | 22µM* | 0% | 22µM*

Screens as filed in PubChem.
